# Screen size: about 48,000 compounds; about 13,000 (27%) showed an effect of 50% or more. Some of the results follow.
# System: Wolbachia pipientis
# Assay: Anti-Wolbachia Cell-Based Screen
# Assay type: functional
# Parameters: scale not given: in the data most compounds retested in dose-response had high values
# Conditions: 5 µM
row,Structure (SMILES),Percent Effect [%]
1,Cc1ccoc1C(=O)N1CC(C(=O)NCC2CC2)C2(CCOCC2)C1 (stereo unspecified),-3.998
2,NC1CCc2c(ccc(=O)n2Cc2ccncc2)C1 (stereo unspecified),-38.16
3,Cc1nn(C)c2nc(NC(C)c3n[nH]c(=O)[nH]3)sc12 (stereo unspecified),96.4
4,O=C(NCC1COCc2c(-c3ccncc3)nnn2C1)[C@H]1CCCO1.O=C(O)C(F)(F)F (stereo partly specified),13.14
5,CCc1csc(C2CCCN(C(=O)c3ccco3)C2)n1 (stereo unspecified),94.24
6,O=C(Cc1cccnc1)N1CCCC2(CCN(C3CCOCC3)C2)C1.O=C(O)C(F)(F)F.O=C(O)C(F)(F)F (stereo unspecified),3.784
7,CCN1CCC(CNC(=O)Nc2cccnc2OC)CC1,15.3
8,CC(C)C(NC(=O)Cn1nc2c(cc1=O)CCCC2)C(=O)O (stereo unspecified),113
9,Cc1ccc(C(CNC(=O)Cc2nc3ncccn3n2)N(C)C)cc1 (stereo unspecified),-10.58
10,Cc1ccc(S(=O)(=O)NC2CC2)cc1C,3.676
11,CCCN(C)c1ccc(C(=O)Nc2c(C)nn(C(C)C)c2C)cc1,9.882
12,COc1cccc(CNc2nc(C)cc(C)n2)c1OC,34.66
13,COCC(=O)N1CCCN(c2ncnc3c2CCNCC3)CC1,1.266
14,O=C(c1cc(Cl)c(Br)[nH]1)N1CCN(Cc2ccco2)CC1,4.507
15,CCCN(Cc1cnn(C)c1)S(=O)(=O)c1cc(C)cc(F)c1,91.35
16,CN(C)S(=O)(=O)NCc1cccnc1Oc1ccc(F)cc1F,1.253
17,CC(=O)N1CCC(N2CCN3C(=O)N(Cc4ccccn4)C[C@H]3C2)CC1,-4.667
18,COc1cc(C2(C(=O)N3CCN(CC(C)O)CC3)CC2)ccc1C (stereo unspecified),6.894
19,O=C(c1coc2ccccc12)N1CCCC(O)(CO)CC1 (stereo unspecified),-11.92
20,O=C(CO)N1CCOC2(CCCN(c3ncc(F)cn3)C2)C1.O=C(O)C(F)(F)F (stereo unspecified),5.697
21,CC(C)(C)N1CCCN(C(=O)c2csc(S(N)(=O)=O)c2)CC1,4.518
22,Cc1ccc(NC(=O)N(CCO)CCO)c(OCc2ccccc2)c1,-35.37
23,CC1(C)CN(CC(O)C(C)(C)C)C(=O)CN(C(=O)c2ccccc2)C1 (stereo unspecified),117.8
24,c1cnc(N2CCO[C@H]3[C@H](OCCN4CCOCC4)CC[C@@H]32)nc1,4.128
25,COc1cc(C2C3=C(COC3=O)Nc3[nH]nc(C)c32)cc2c1OCO2 (stereo unspecified),-6.627
26,Cc1ccc(OCC(=O)N(C)Cc2ccc(F)cc2)cn1,-1.613

row,Structure (SMILES),Percent Effect [%]
1,CSc1ccc(C(O)CNS(=O)(=O)C2CC2)cc1 (stereo unspecified),2.179
2,NC(=O)CSCC(=O)NCC1CCCC1,107.6
3,CC(c1ccco1)N(C(=O)CNc1ccc(C#N)cc1)C1CC1 (stereo unspecified),-9.874
4,CC(=O)N1N=C(c2ccccc2)OC1C(=O)NCCc1ccc(Cl)cc1 (stereo unspecified),146.7
5,COc1ccc(CNC(=O)N(Cc2ccc(F)cc2F)C2CC2)cn1,13.46
6,COCc1cc(O)nc(C2CCCN(Cc3ccc(F)cc3)C2)n1 (stereo unspecified),105.5
7,N#Cc1cccc(S(=O)(=O)NC2CCN(CC(F)(F)F)C2)c1 (stereo unspecified),11.74
8,CCCC(C)NC1CCN(c2ccc(-n3ccnc3C)cc2)CC1 (stereo unspecified),-8.3
9,CC(NCC1=Cc2cc(Cl)ccc2OC1)c1nnc2n1CCCC2 (stereo unspecified),8.386
10,CC(=O)N1CCC(C)(c2cc[nH]n2)CC1,158.8
11,CC(=O)N(CCc1ccccc1)CC(=O)NC1(C#N)CC1,-30.59
12,Cn1cc(CN2CCC3(C2)CN(Cc2ccsc2)C3)cn1.O=C(O)C(F)(F)F.O=C(O)C(F)(F)F,-10.11
13,O=C1CCCN1C1CCCN(CCn2cc(Cl)cn2)C1 (stereo unspecified),92.68
14,CCC(CO)N(Cc1cccc(O)c1)Cc1ccccc1C (stereo unspecified),-1.955
15,COc1cccc(C2CCN2C(=O)c2cnccn2)c1 (stereo unspecified),-9.896
16,Cc1ccc(NC2CCN(C(=O)CCCc3cccs3)CC2)nn1,117.7
17,O=C(NCCc1cccc(Cl)c1)C1CCOCC1,2.096
18,CCc1nc(CN(C)C2CCN(CCc3cccs3)C2)no1 (stereo unspecified),104.6
19,COc1cc(-c2cc(C3CCOC3)c(C#N)c(N)n2)ccc1O (stereo unspecified),-3.198
20,COc1ccccc1C(=O)NC(C)CC(=O)O (stereo unspecified),5.398
21,CC(C)c1ccc(-n2ncc(C(=O)N(C)C3CCN(C)CC3)c2N)cc1,117
22,N#Cc1ccc(CN2CCc3sccc3C2)c(F)c1,2.911
23,Cc1ccc(C(C(=O)NCCN2CCC(CO)CC2)N(C)C)cc1 (stereo unspecified),0.4619
24,CCn1nc(C)cc1S(=O)(=O)N1CCC2(CC(=O)NC2=O)C1 (stereo unspecified),-2.488
25,Cc1nc(C)n(CC2CCCN(CCOc3ccc(F)cc3)C2)n1 (stereo unspecified),98.89
26,O=C(NCCNc1ccc(C(F)(F)F)cn1)c1ccc(Br)cc1,145.4

row,Structure (SMILES),Percent Effect [%]
1,COCCN1C2(CCN(C(=O)c3cccs3)C2)c2ccccc2S1(=O)=O (stereo unspecified),112.6
2,CC(=O)N(C)c1nc(Cn2nnnc2C2CCCC2)cs1,98.73
3,O=C(CCc1nnc2ccccn2c1=O)NCc1ccc2c(c1)OCO2,110.3
4,Cc1cc(C)c2nc(CN3CCC(N4CCOCC4)CC3)cc(O)c2c1,-11.95
5,Cc1nn(C)c2nc(N3CCC(C(O)Cc4ccccc4)CC3)sc12 (stereo unspecified),-11.76
6,Cn1nccc1-c1ccc2nc(C3CCN(CC4CC4)CC3)nn2c1.O=C(O)C(F)(F)F.O=C(O)C(F)(F)F,97.48
7,O=C(CCn1cncn1)NCC1CCCC1,2.005
8,CC(Cn1cncn1)NC(=O)NCC(C)(C)Cc1ccccc1 (stereo unspecified),-14.88
9,CCSc1ccc(NC(=O)NC(C)c2c(C)noc2C)cn1 (stereo unspecified),-11.22
10,c1ccc(CN2CCOC3(CCCN(c4nccs4)C3)C2)cc1 (stereo unspecified),-0.1767
11,N#CC1(C(=O)N2CCN(Cc3cscn3)CC2)CCCC1,-7.08
12,CC(=O)NCC(=O)N1CCOCC(Cc2ccc3c(ccn3C)c2)C1 (stereo unspecified),143.9
13,CNC(=O)C(C)CN(C)C(=O)Nc1ccc(F)c(-n2cccc2)c1 (stereo unspecified),-4.138
14,CCN(CC(=O)N(C)C)C(=O)c1cc(-c2cccc(Cl)c2)no1,-0.1751
15,COc1ccccc1OCCN1CCCC(c2noc(C3CC3)n2)C1 (stereo unspecified),-3.612
16,O=C(c1ccc(=O)[nH]c1)N1CCc2c(nc(-c3cccnc3)[nH]c2=O)C1,3.404
17,CC(Cn1cccn1)NC(=O)Nc1ccc(N2CCCC2)nc1 (stereo unspecified),-16.81
18,CC(C)n1[nH]c(=O)c2c1NC(=O)CC2c1cccc(OC(F)F)c1 (stereo unspecified),18.26
19,CSCCC1c2nc[nH]c2CCN1Cc1ccnc2ccccc12 (stereo unspecified),14.89
20,COCCN1C(=O)CO[C@@H]2CN(S(=O)(=O)c3ccccc3)C[C@H]21,3.273
21,Cn1c2c(ccc1=O)CC(NC(=O)c1ccsc1)CC2 (stereo unspecified),116.4
22,COc1ccnc(NC(=O)c2ccsc2)c1,-4.666
23,CCS(=O)(=O)c1ccc(N2CCC(NC(=O)c3cnn(C)c3)CC2)cc1,0.7528
24,O=C(OC1CCC1)c1ncccc1OCC(F)(F)F,-10.44
25,Cn1cnc2c1C(COCc1cccnc1)N(Cc1ccccn1)CC2 (stereo unspecified),-4.63
26,CN(C)C(=O)N1CCC(C2C(=O)Nc3ccccc32)CC1 (stereo unspecified),-38.16

row,Structure (SMILES),Percent Effect [%]
1,O=C(NC1CC1)C1CCCN(c2cccc(C(F)(F)F)n2)C1 (stereo unspecified),-13
2,COc1ccnc(CNc2nc(C)nc3ccsc23)c1,-33.44
3,c1cc(C2CN(C3CCCC3)C2)n[nH]1,154.3
4,O=C(N1CCCC1)N1CCC[C@]2(C[C@@H](OCc3ccncc3)CO2)C1.O=C(O)C(F)(F)F,-0.7527
5,CNc1oc(-c2ccc(S(=O)(=O)N(C)C)o2)nc1C#N,100.4
6,CCC(C)CN1CCC(n2cc(C3CCCC3)nn2)CC1 (stereo unspecified),-13.12
7,O=C(O)C(F)(F)F.O=C1CCC2(CCN(c3ncc(F)cn3)CC2)N1Cc1ccncc1,-48.93
8,Cn1cnnc1S(=O)(=O)C1CCN(S(=O)(=O)c2c(Cl)cccc2Cl)CC1,-14.3
9,CCOCCN1CCN(Cc2nnc(-c3occc3C)o2)CC1,-3.196
10,Cc1ccc(NC2CCN(C(=O)Cc3ccc(C)s3)CC2)nn1,88.11
11,Cn1cc(Cl)cc1C(=O)N1CCC2(CCCN(CC3CCC3)C2=O)C1 (stereo unspecified),-14.89
12,O=C(COCc1nc(-c2ccncc2)no1)NC1CCCCC1,-10.3
13,Cc1cc(N2CCC(C(=O)O)(n3ccc(C(C)C)n3)CC2)nc(N)n1,-20.6
14,CC(=O)N1CCN(Cc2c(C)ccc3ccccc23)CC(O)C1 (stereo unspecified),0.367
15,CCn1cncc1CN(Cc1ccc(OC)cc1OC)CC1CCCO1.O=C(O)CC(O)(CC(=O)O)C(=O)O (stereo unspecified),91.73
16,Cc1ncc(CNC(=O)Nc2cc(C(F)(F)F)c[nH]c2=O)s1,-11.29
17,Cc1cc(CN2CCc3nn(C(C)C)c(=O)cc3C2)no1,-4.35
18,Fc1cnc(N2CCn3cc(CNc4ccccn4)nc3C2)nc1.O=C(O)C(F)(F)F.O=C(O)C(F)(F)F,-14.44
19,COc1ccccc1C(NC(=O)NC1CC1)c1noc(C)n1 (stereo unspecified),-18.96
20,O=C(COc1cccnc1)N1CCCC(n2cccn2)C1 (stereo unspecified),-8.892
21,Cc1cccc(-c2noc(CN3CCc4nn(C)c(=O)cc4C3)n2)c1,-3.74
22,CCc1noc(CN2CCCN(Cc3cccs3)CC2)n1,74.2
23,CC(C)(C)c1n[nH]c(C2CN(CCNC3CCCCC3)CCO2)n1 (stereo unspecified),-7.813

# From ChEMBL document CHEMBL3988442, “University of Dundee, Small-Polar-MMV Screening Library” (2021)
